In the library only some 19% were active in any assay of this set; here they are far more common.
TGFb inhibitor: qHTS for Inhibitors of TGF-b | Potency, µM (titrated, usually from 46.1 µM), for the others: at the highest dose activity, negative = inhibition, usual class: inhibitors | AID 588855, 2011 | HepG2 CAGA-GFP TGF-b/SMAD3 reporter, GFP fluorescence, 18 h; TGF-beta stimulated, 500 pg/mL final | actives 1.2% (n = 410,000); note: potency is the fitted concentration of half-maximal effect; % is set by controls: 0 for no effect and ±100 for the full control effect; nearly all actives have a fitted effect of over 65% in size
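TGF-beta reporter screen: HEPG2 CAGA-GFP, 1% FBS, 500 pg/mL TGF-beta final, 18 h; per-cell GFP summed per well; curves fitted and categorized by class.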
DT40 TDP1 no CPT: qHTS for Inhibitors of human tyrosyl-DNA phosphodiesterase 1 (TDP1): qHTS in cells in absence of CPT. DT40 Tdp1-/- hTDP1 cells, no CPT, ATP luminescence, 48 h. Potency, µM (doses to about 46.2 µM), for inactives: at the top dose activity change, negative = growth inhibition, actives largely listed as inhibitors. actives 15% (n = 420,000). AID 686978, 2013; note: potency is the fitted concentration of half-maximal effect; % is set by controls: 0 for no effect and ±100 for the full control effect; nearly all actives have a fitted effect of over 55% in size
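No-CPT arm: Tdp1-/-;hTDP1 DT40 cells (400/well) plus compounds, incubated ≥48 hr at 37 °C. Readout CellTiter-Glo luminescence.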
DT40 TDP1 CPT: qHTS for Inhibitors of human tyrosyl-DNA phosphodiesterase 1 (TDP1): qHTS in cells in presence of CPT | AID 686979, 2013 | chicken DT40 Tdp1-/-;hTDP1 cells + 20 nM CPT, ATP luminescence, 48 h | Potency, µM (series often up to 46.2 µM), without a hit: at the top dose activity change, negative = growth inhibition, most hits filed as inhibitors | actives 12% (n = 420,000); note: potency is the fitted concentration of half-maximal effect; % is set by controls: 0 for no effect and ±100 for the full control effect; nearly all actives have a fitted effect of over 55% in size
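Chicken DT40 Tdp1-/- cells complemented with human TDP1, 400 cells/well, exposed to compounds plus 20 nM camptothecin for at least 48 h at 37 C; viability read as ATP content by CellTiter-Glo luminescence.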
IL-1B inflam inh: qHTS for Inhibitors of Inflammasome Signaling: IL-1-beta AlphaLISA Primary Screen | THP-1 LPS/ATP IL-1B secretion, AlphaLISA, 16 h; active compounds read low | activity change, % at 57.5 µM | actives 4.7% (n = 360,000) | AID 743279, 2014; in the data active = activity change below about -50%; inconclusive = mostly about -30% to -49%; note: % is set by controls: 0 for no effect and ±100 for the full control effect
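Secreted IL-1B measured by AlphaLISA bead assay after 16 h compound exposure of THP-1 cells; compounds (final up to 57.5 uM) added 1 h before LPS (250 ng/mL) and ATP (1.25 mM) stimulation; lower signal means less secretion.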
ASM inhibitor: Inhibitors of Secretory Acid Sphingomyelinase (S-ASM): qHTS; Sphingomyelin phosphodiesterase (Homo sapiens), P17405; placental ASM, HMU-PC fluorogenic substrate, 60 min; Potency, µM (series often up to 57.5 µM), without a hit: top-dose activity change, negative = inhibition, hits mostly inhibitors; actives 0.006% (n = 340,000); note: potency is the fitted concentration of half-maximal effect
Target sequence (P17405 47-631 limits assumed): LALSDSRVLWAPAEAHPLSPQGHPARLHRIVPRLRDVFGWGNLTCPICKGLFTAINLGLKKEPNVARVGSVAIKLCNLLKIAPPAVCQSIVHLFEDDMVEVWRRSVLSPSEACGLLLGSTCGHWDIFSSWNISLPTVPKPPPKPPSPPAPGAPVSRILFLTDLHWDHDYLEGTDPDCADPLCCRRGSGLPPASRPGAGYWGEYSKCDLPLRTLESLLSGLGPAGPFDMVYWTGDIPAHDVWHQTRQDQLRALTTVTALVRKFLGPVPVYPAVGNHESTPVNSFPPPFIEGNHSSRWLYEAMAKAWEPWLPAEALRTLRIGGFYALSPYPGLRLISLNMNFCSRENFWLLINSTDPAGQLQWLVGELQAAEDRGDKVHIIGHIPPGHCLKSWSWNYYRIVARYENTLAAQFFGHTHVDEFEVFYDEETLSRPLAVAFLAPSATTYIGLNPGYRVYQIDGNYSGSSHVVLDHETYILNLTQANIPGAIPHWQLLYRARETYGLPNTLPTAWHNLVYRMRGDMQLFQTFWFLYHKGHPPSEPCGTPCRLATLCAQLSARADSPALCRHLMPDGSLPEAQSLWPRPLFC
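Human placenta-derived ASM enzyme was preincubated with compound for 10 minutes at room temperature, then given fluorogenic substrate HMU-PC0 (9 uM final) for 60 minutes at 37 °C; a pH 10 stop preceded fluorescence reading at Ex 386/Em 447 nm.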
HepG2 viability: qHTS for Inhibitors of TGF-b: Cytotox Counterscreen; actives 0.76% (n = 410,000); HepG2 CAGA-GFP viability, ATP luminescence, 18 h; Potency, µM (titrated, usually from 46.1 µM), inactives show top-dose activity change, negative = cytotoxicity, actives largely listed as cytotoxic; AID 588856, 2011; note: potency is the fitted concentration of half-maximal effect
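CellTiter-Glo luminescence gave cytotoxicity after 18 hours at 37 degrees C. The cells were HepG2 CAGA-GFP in 1% FBS DMEM, stimulated with 500 pg/mL TGF-beta after compound addition. %Activity was normalised to no-cell wells (complete cell-killing) and DMSO (no toxicity), and curves were fitted and classified.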
The depositor's hits bear a star; u = inconclusive; x = not tested or not shown; ! = not active in a repeat. Unless noted, calls come from the whole dose curve; as a rule, active = well fitted curve in the direction sought with a large enough effect; inconclusive = small, poorly fitted or top-dose-only effect, or another doubt; inactive = no such curve, though single readings can be large; an effect the other way counts as inactive or inconclusive.

SMILES	TGFb inhibitor	DT40 TDP1 no CPT	DT40 TDP1 CPT	IL-1B inflam inh	ASM inhibitor	HepG2 viability
COc1cc(C(=O)N2CCN(C(=O)c3ccco3)CC2)c([N+](=O)[O-])cc1OC	0.0%	-0.1%	5.3%	4.7	0.5%	-41.2%
CCN1CCN(c2cc(C)c3cc(NC(=O)c4cccc(C(F)(F)F)c4)ccc3n2)CC1	0.6%	13µM*	10.3µM*	x	x	-46.3%
CCOC(=O)C1(Cc2cccc(OC)c2)CCCN(C(=O)CNC(C)=O)C1 (stereo not given)	9.5%	-4.4%	0.4%	-5.1	-3.0%	-5.2%
CCC(C)NCCCCOc1cc(C)cc(C(C)C)c1 (stereo not given)	-3.2%	18.4µM*	u	-12.3	3.9%	-9.0%
CC(=O)N1CCN(C(=O)CCCNC(=O)c2ccc(Cl)cc2)CC1	1.4%	0.6%	18.4%	5.7	-0.8%	15.8%
Nc1ccc(SCc2nc3cccc4c3n2CCC4)cc1	14.7%	-12.5%	-4.8%	-8.6	0.4%	11.4%
CCOC(=O)c1nc2sc(C)c(C)c2c(=O)[nH]1	-0.2%	-9.2%	-14.6%	6.7	237.6%	-6.4%
O=[N+]([O-])c1ccc(NC(=S)NCc2ccncc2)cc1	-0.2%	u	-20.3%	12.1	-2.9%	-5.7%
O=C(CCOc1ccccc1)N1CCCC(Nc2ccccc2)C1 (stereo not given)	-1.2%	u	u	-16.9	x	-2.5%
O=C(O)c1cccc(N2C(=O)c3cccc4c(Cl)ccc(c34)C2=O)c1	-11.0%	-14.3%	u	-52.0*	30.6%	-19.3%
CC(C)(C)CN1CCN(Cc2c[nH]c3ccccc23)CC1CCO (stereo not given)	3.5%	8.2µM*	8.2µM*	-23.4	-0.9%	-24.4%
CCCS(=O)(=O)NCCc1sc2nc(-c3ccc(F)cc3)nn2c1C	-32.4%	14.6µM*	20.6µM*	x	x	-20.9%
O=C(CSc1n[nH]c(-c2ccccc2)n1)NCCCc1ccccc1	u	20.6µM*	u	x	x	-26.8%
Cc1ccc(CNC(=O)C(=O)NCCC2CCCCN2S(=O)(=O)c2ccccc2)cc1 (stereo not given)	-1.0%	14.6µM*	u	-4.7	1.9%	-5.2%
CC1CCN(S(=O)(=O)c2cc(C(=O)N3CCN(c4ccccc4F)CC3)n(C)c2)CC1	u	u	u	x	x	2.6%
CCCN1C(C(=O)c2ccccc2)=C(OC(=O)c2ccc(F)cc2)c2ccccc2S1(=O)=O	17.8µM*	4.61µM*	5.17µM*	x	x	-56.2%
COC(=O)c1ccccc1NC(=O)Cn1c(=O)n(CCCC(=O)NCc2ccccc2OC)c(=O)c2ccccc21	0.0%	u	-28.5%	x	x	-6.9%
O=C(CCNS(=O)(=O)c1ccc(OC(F)(F)F)cc1)NCCc1c[nH]c2ccccc12	-19.4%	23.1µM*	14.6µM*	-7.6	-3.0%	-19.0%
CCC(=O)OC1=C(C(C)=O)N(Cc2ccccc2)S(=O)(=O)c2ccccc21	0.6%	u	18.4µM*	x	x	-0.8%
COc1ccc(Cl)cc1/C=C(\C#N)C(N)=O	4.1%	u	u	-7.1	-0.1%	-17.6%
CCCCCN(C(=O)COC(=O)c1ccc(C)cc1)c1c(N)n(CCCC)c(=O)[nH]c1=O	-10.0%	1.4%	-1.1%	u	4.0%	-3.3%
COc1cc(OC)nc(Nc2nc(C(C)N)cs2)n1 (stereo not given)	1.2%	u	u	-1.8	x	-4.4%
CCc1ccc(-c2cn3c(n2)sc2cc(C(=O)NCC(C)c4ccccc4)ccc23)cc1 (stereo not given)	-11.4%	-15.0%	u	x	x	-12.6%
Cc1ccsc1/C=N/NC(=O)c1nnn(-c2nonc2N)c1-c1ccc2c(c1)OCO2	-19.3%	-18.3%	u	-51.9*	-7.6%	1.3%
CCOc1ccccc1NC(=O)CNC(=O)c1nn(-c2ccc(OC)c(OC)c2)c(=O)c2ccccc12	30.8%	9.2µM*	u	-7.7	-10.0%	0.8%

Screening data from PubChem.
